AmpC detergent – blocks E. coli AmpC beta-lactamase in detergent assay; 0.041% of 370,000 active; AID 485294; Potency, µM (highest dose often 114 µM), inactives show top-dose activity change, negative = inhibition, actives largely listed as inhibitors; AmpC hydrolysis of nitrocefin, absorbance 480 nm, 0.01% Triton;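 also: 0% = no-compound wells and -100% = no-enzyme wells; nearly all actives have a fitted effect of over 25% in size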
Target sequence (P00811 whole entry, looked up): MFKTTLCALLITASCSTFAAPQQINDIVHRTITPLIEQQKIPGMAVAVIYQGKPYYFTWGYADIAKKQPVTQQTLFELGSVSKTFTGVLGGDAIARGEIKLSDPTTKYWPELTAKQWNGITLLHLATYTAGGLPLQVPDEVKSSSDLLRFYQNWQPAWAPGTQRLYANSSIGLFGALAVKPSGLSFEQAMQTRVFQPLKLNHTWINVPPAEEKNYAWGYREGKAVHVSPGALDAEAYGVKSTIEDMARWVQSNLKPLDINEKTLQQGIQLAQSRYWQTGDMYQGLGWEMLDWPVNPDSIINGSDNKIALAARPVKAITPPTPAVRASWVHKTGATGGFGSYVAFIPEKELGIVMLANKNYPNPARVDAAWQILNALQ
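AmpC (5.3 nM in the dispensed reagent) in 20 mM phosphate pH 7.0 with 0.01% (detergent screen) or 0.0001% Triton X-100 was preincubated with compounds for 15 min at room temperature. Nitrocefin was then added from an 800 uM solution, and hydrolysis was followed at 480 nm.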
FBPA Giardia inh – blocks Giardia fructose-bisphosphate aldolase activity; purified Giardia FBPA; AID 2451; A8B2U2; 0.71% of 290,000 active; Potency, µM (top dose mostly 59.6 µM), inactives show top-dose activity, negative = inhibition, hits mostly inhibitors; also: nearly all actives have a fitted effect of over 55% in size
Target sequence (A8B2U2 whole entry, looked up): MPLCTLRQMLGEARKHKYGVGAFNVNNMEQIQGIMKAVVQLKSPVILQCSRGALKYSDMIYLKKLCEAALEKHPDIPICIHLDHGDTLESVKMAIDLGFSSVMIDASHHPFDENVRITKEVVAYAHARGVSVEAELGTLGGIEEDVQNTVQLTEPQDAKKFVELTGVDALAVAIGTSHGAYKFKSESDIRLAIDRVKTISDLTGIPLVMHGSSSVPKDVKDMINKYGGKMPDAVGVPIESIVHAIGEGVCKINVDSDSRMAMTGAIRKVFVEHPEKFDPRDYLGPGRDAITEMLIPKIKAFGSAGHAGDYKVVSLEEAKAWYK
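Giardia FBPA (40 nM reagent) was preincubated 10 min at RT with compound (up to 57.5 uM final), then substrate plus GAPDH/TPI/NAD/arsenate coupling system with diaphorase/resazurin was added; resorufin fluorescence (525/598 nm) was read after 20 min.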
Sm TGR inh – S. mansoni TGR enzyme inhibition | purified TGR, DTNB reduction, TNB absorbance 405 nm | Q962Y6 | Potency, µM (series often up to 114 µM), inactives show at the top dose activity change, negative = inhibition, usual class: inhibitors | 3% of 360,000 active; also: nearly all actives have a fitted effect of over 60% in size
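TGR 20 nM + NADPH 100 uM (dispensed conc.), cpd preinc 15 min RT; start with NADPH (500 uM addition) then DTNB (15 mM addition). Kinetic TNB absorbance, 405 nm filter. Four-parameter Hill fit across titration.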
RE007 growth inh – less growth of the S. pombe RE007 Vpr strain | AID 651644 | 0.21% of 360,000 active | S. pombe RE007 Vpr strain, BacTiter-Glo ATP luminescence, 24 h | Potency, µM (titrated, usually from 92.2 µM), without a hit: at the top dose activity change, negative = less growth, most hits filed as inhibitors; active = well fitted falling curve with a large enough effect; inconclusive = small, poorly fitted or top-dose-only effect; inactive = no such curve, though single readings can be large or run the other way; also: nearly all actives have a fitted effect of over 50% in size
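Fission yeast strain RE007, carrying one chromosomally integrated HIV-1 vpr copy, was seeded at OD 0.01 in PMG+AL medium with 23 nL pinned compound. After 24 h at 30 °C and 99% humidity, viability was read by BacTiter-Glo luminescence.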
AmpC no deterg – blocks E. coli AmpC beta-lactamase in detergent-free assay; P00811; AmpC nitrocefin hydrolysis, absorbance 480 nm, 0.0001% Triton; Potency, µM (highest dose often 57.1 µM), without a hit: at the top dose activity change, negative = inhibition, most hits filed as inhibitors; 0.52% of 330,000 active; AID 485341;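 also: plate controls were no compound for no effect and no enzyme for full effect; nearly all actives have a fitted effect of over 20% in size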
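20 mM phosphate pH 7.0 + 0.01% (detergent screen) or 0.0001% Triton X-100; 5.3 nM AmpC reagent; cpd preinc 15 min RT; nitrocefin (800 uM stock) to start; A480 q20 s × 4 min; Activity was normalised to no-enzyme and no-compound control wells.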
* = called active by the depositor; ? = inconclusive; / = not tested or not shown; [ ] = remark or other dose. Compounds with a hit are over-represented: about 3.4% of the library has one in this group of screens. Unless noted, calls follow the shape of the dose curve; as a rule, active = well fitted curve in the direction sought with a large enough effect; inconclusive = small, poorly fitted or top-dose-only effect, or another doubt; inactive = no such curve, though single readings can be large; an effect the other way counts as inactive or inconclusive. Unless noted, % is scaled to controls: 0 for no effect and ±100 for the full control effect; potency is read from the fitted curve at half-maximal effect.

SMILES	AmpC detergent	FBPA Giardia inh	Sm TGR inh	RE007 growth inh	AmpC no deterg
Brc1ccc2c(c1)C(OC1CN3CCC1CC3)c1ccccc1CS2 (centres undefined)	-14%	-2%	89µM*	14%	125%
Cc1cccc(N2C(=O)NC(=O)/C(=C/c3ccc(-c4ccc(C(=O)O)c(Cl)c4)o3)C2=O)c1	2%	-4%	?	/	-23%
Nn1cnc2scc(-c3ccco3)c2c1=O	6%	10%	35µM*	-12%	-16%
C=CCOc1ccc(/C(O)=C2\C(=O)C(=O)N(CCN(C)C)C2c2cccs2)cc1 (centres undefined)	3%	-5%	?	9%	-17%
O=C(CCS(=O)(=O)c1ccccc1)Nc1nc2cc3c(cc2s1)OCO3	-5%	-4%	10µM*	22%	-36%
CCCCCCC(=O)Nc1c2c(nc3ccccc13)N(C)CC2	?	12%	2%	-1%	/
O=C(NC1CC1)[C@@H]1CSC2c3ccccc3C(=O)N21 (some centres undefined)	-9%	-3%	-23%	12%	-17%
CCOc1ccc(CCNC(=O)COC(=O)/C=C/c2ccc(OC)c(OC)c2)cc1OCC	-4%	/	-9%	9%	90%
O=C(Nc1cccc(Br)c1)N1CCN2CCCCC2C1 (centres undefined)	24%	/	4%	/	/
CCn1cc(C(=O)NCc2ccco2)c(=O)c2cc(S(=O)(=O)N3CCc4ccccc4C3)ccc21	2%	-3%	14µM*	-7%	118%
Cc1nc(NC(=O)c2ccccc2)sc1C1(C)CC(c2c(Cl)cccc2Cl)=NO1 (centres undefined)	9%	-11%	32µM*	-4%	-30%
Cc1cccc(CSc2nc3c(c(-c4cccs4)c2C#N)CN(C)CC3)c1	?	-10%	-29%	0%	29%
O=C(Nc1cccc(Cl)c1)Nc1nnc(-c2ccncc2)s1	?	-5%	0%	-3%	16µM*
COCCNC(=O)/C(C#N)=C\c1ccc(CNC(=O)C(=O)Nc2ccc(C)c(C)c2)o1	4%	-8%	/	-6%	-2%
CCOCCCNC(=O)c1ccc(NC(=O)C2=CSCCO2)cc1	2%	/	-9%	-6%	0%
CCCC(O)(CCN(C)C)c1ccc(OC)cc1 (centres undefined)	1%	6%	11µM*	0%	-5%
Cc1cccc(CS(=O)(=O)Cc2ccc(C(=O)NCc3ccc(F)cc3)o2)c1	7%	/	?	/	/
COc1ccc(S(=O)(=O)CC(=O)c2cc(C)c(O)c(C)c2)cc1	-5%	5%	28µM*	/	-51%
Cc1cc(C(=O)CS(=O)(=O)c2ccc(Cl)cc2)cc(C)c1O	5%	-5%	4.5µM*	1%	-47%
O=C(Sc1cccc2cccnc12)c1ccc(F)cc1	-18%	?	?	/	-28%[11.4 µM]
O=C(O)C1Nc2c(Cl)cc(Cl)cc2C2C=CCC12 (centres undefined)	?	7%	?	-30%	13µM*
COC(=O)C/C=C/[C@@H](C)[C@@H](/C=N/OC[C@@H](C)[C@H](OCc1ccccc1)C(C)C)NS(=O)(=O)c1ccc(C)cc1	?	-12%	-18%	/	28µM*
CC(=O)NCc1ccc(C(=O)CCl)s1	-5%	-11%	14µM*	3%	-29%
CCOC(=O)c1c(C)oc2c1c(C(c1ccncc1)N1CCOCC1)c(O)c1ccccc12 (centres undefined)	-5%	?	1.3µM*	40µM*	242%
O=S(=O)(Nc1cccc2ccccc12)c1cccs1	-15%	/	-17%	-3%	-45%
SMILES	AmpC detergent	FBPA Giardia inh	Sm TGR inh	RE007 growth inh	AmpC no deterg
CC(C)N(C1=N/C(=C\c2ccco2)C(=O)N1c1ccccc1)C(C)C	-8%	-1%	40µM*	-8%	-9%
C=CCSc1nc2ccccc2n2cnnc12	-4%	-1%	6%	5%	-8%
NC(=O)CC(NC(=O)c1ccc(Br)cc1)c1ccc(N2CCCCCCC2)c([N+](=O)[O-])c1 (centres undefined)	?	26%	0%	-8%	14%
CCOC(=O)C1(CCOC)CCN(Cc2ccncc2)CC1	2%	-8%	-2%	?	8%
O=S(=O)(/C(=C/c1ccc(C(F)(F)F)cc1)c1nc2ccccc2[nH]1)c1ccccc1	-9%	-3%	18µM*	-10%	-48%
COc1cccc(OC)c1C(=O)NC(C)C12CC3CC(CC(C3)C1)C2 (centres undefined)	0%	4%	0%	10µM*	27%
CCC(=O)NC(=S)Nc1ccc(NC(=O)c2cccnc2)cc1	2%	-1%	?	-11%	-21%
CCOC(=O)N1C(=O)[C@](CC)(c2ccccc2)N1C(=O)OCC	?	0%	2.8µM*	3%	-1%
O=C1CCCc2sc3c(c2N1)CCCCC3	-2%	-5%	3%	-5%	-6%
Cc1cc(NC(=O)CSc2cn(CCNC(=O)c3ccc(Cl)cc3)c3ccccc23)no1	3%	24%	10%	5%	10µM*
O=C(N/N=C/C(Br)=C/c1ccccc1)c1cccnc1	2%	0%	-11%	2%	-16%
CCC(Sc1ncccc1C(=O)OCCN1CCCC1=O)C(=O)NCc1ccco1 (centres undefined)	-5%	-14%	45µM*	14%	74%
CCc1oc2ccccc2c1C(=O)CCN1CCCCC1	?	-6%	7.9µM*	?	-15%
OCCN1CCN(C(=S)c2ccc(Cl)c(Cl)c2)CC1	5%	13µM*	1%	-6%	6%
Clc1ccc2c(c1)[C@H]1OCC[C@H]1[C@@H](c1ccco1)N2	-6%	-28%	40µM*	-11%	-16%
Cc1ccc(SCC(=O)Nc2ccc(-c3nnc(-c4ccco4)o3)cc2)cc1	-8%	-4%	1%	13%	4%
NC(=O)CSc1oc(-c2ccco2)nc1S(=O)(=O)c1ccc(Br)cc1	4%	-13%	18µM*	6%	-13%
CC1=CC(c2ccccc2)n2nc(NS(=O)(=O)c3ccc(C)cc3)nc2N1 (centres undefined)	-1%	10%	35µM*	-6%	0%
O=C(O)C1(Nc2ccc([N+](=O)[O-])cc2[N+](=O)[O-])CCCC1	/	/	/	-1%	/
COc1ccc(COC(=O)c2cc(S(=O)(=O)N3CCCCC3)ccc2N2CCOCC2)cc1	?	/	1%	-1%	-15%
CCOC(=O)c1c(-c2ccccc2)csc1NC(=O)c1nc(S(=O)(=O)CC)ncc1Cl	13%	/	2µM*	/	/
